PubChem BioAssay (NCI)
The panel holds about 83,000 compounds, 20% with a hit somewhere; the sample as a whole holds those more often.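 For each line, cells grew in 96-well plates with the test compound present at a single concentration for 48 hours.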 Unmarked numbers belong to inactive results. Active and inactive are the calls of the source. The calls were made as follows: active = growth percent below 10; inactive = the rest.

Assays:
Assay in all cases: NCI-60 one-dose screen, 48 h (100 = growth as untreated, 0 = no growth, -100 = all killed)
NCI-H23 lung = details: 10 µM unless noted
NCI-H226 lung = details: 10 µM unless noted
NCI-H322M lung = details: 10 µM unless noted
HOP-62 NSCLC = details: 10 µM unless noted
NCI-H460 lung = details: 10 µM unless noted
HOP-92 NSCLC = details: 10 µM unless noted
NCI-H522 lung = details: 10 µM unless noted
A549/ATCC NSCLC = details: 10 µM unless noted
786-0 renal = details: 10 µM unless noted
COLO 205 colon = details: 10 µM unless noted
DU-145 prostate = details: 10 µM unless noted
K-562 leukemia = details: 10 µM unless noted
MALME-3M melanoma = details: 10 µM unless noted
MDA-MB-231 breast = details: 10 µM unless noted
RXF 393 renal = details: 10 µM unless noted
SF-268 CNS = details: 10 µM unless noted
SF-295 CNS = details: 10 µM unless noted
SF-539 CNS = details: 10 µM unless noted
UACC-257 melanoma = details: 10 µM
M14 melanoma = details: 10 µM unless noted

Row | SMILES | growth (NCI-H23 lung) | growth (NCI-H226 lung) | growth (NCI-H322M lung) | growth (HOP-62 NSCLC) | growth (NCI-H460 lung) | growth (HOP-92 NSCLC) | growth (NCI-H522 lung) | growth (A549/ATCC NSCLC) | growth (786-0 renal) | growth (COLO 205 colon) | growth (DU-145 prostate) [%] | growth (K-562 leukemia) | growth (MALME-3M melanoma) | growth (MDA-MB-231 breast) | growth (RXF 393 renal) | growth (SF-268 CNS) [%] | growth (SF-295 CNS) | growth (SF-539 CNS) | growth (UACC-257 melanoma) | growth (M14 melanoma)
1 | Cn1ccnc1C(=O)/C=C/c1ccc(C(=O)Nc2ccc(NC(=O)CCNC(=O)c3csc(Br)n3)cc2)cc1 | 43.5% | 84.5% | 66.2% | 62.6% | 46.2% | 103% | 29% | 64.5% | 66.3% | 85.7% | 11.9 | 16% | 102% | 72.9% | 68.2% | 62.2 | 81.3% | 7.51% (active) | 88.6% | –
2 | O=C(NCCCNc1cc(-c2cn(-c3ccccc3)nc2-c2cccc(O)c2)ccn1)Nc1cccc(C(F)(F)F)c1 | 58% | 62% | 54.2% | 43.2% | 28.7% | 40.2% | 46.9% | 49% | -4.95% (active) | 3.19% (active) | 66.9 | 13.3% | 17.7% | 18.6% | -14% (active) | 38.6 | -15.3% (active) | 27.5% | 21.1% | –
3 | COc1ccc(N2C(=O)c3cc(OC)c(OC)cc3NC2SCc2ccccc2)cc1 (stereo not drawn) | 107% | 102% | 104% | 107% | 122% | 112% | 95.2% | 110% | 117% | 109% | 110 | 88.6% | 95.2% | 91.5% | 144% | 110 | 103% | 94.3% | 105% | –
4 | CN1C(=O)N(C)C2C1NN=c1s/c(=C\c3ccccn3)c(=O)n12 (stereo not drawn) | 99.1% | 99.7% | 99.6% | 100% | 108% | 96.6% | 93.4% | 99.8% | 101% | 110% | 108 | 93.9% | 92.7% | 98% | 102% | 99.9 | 99.8% | 96.3% | 96.4% | –
5 | O=c1oc2ccc(-c3ccc(F)cc3F)cc2c(=O)n1-c1ccc(F)c(F)c1 | 2.21% (active) | 6.65% (active) | 6.5% (active) | 17.6% | 2.7% (active) | -21.4% (active) | -2.51% (active) | 7.96% (active) | 10.2% | 83.2% | 17.5 | 10.8% | -14.6% (active) | 7.85% (active) | -28.4% (active) | 13.7 | -12.6% (active) | 11.9% | -14.9% (active) | –
6 | COc1ccc([C@H]2c3[nH]c4ccccc4c3C[C@@H]3C(=O)N(C4CCN(Cc5ccccc5)CC4)CC(=O)N23)c(OC)c1 | 93.7% | 82.3% | 90.1% | 80.8% | 54.4% | 68% | 87% | 69.8% | 74.3% | 67.1% | 86.3 | 28.8% | 97.1% | 77.7% | 41.9% | 63 | 94.6% | 81.7% | 94.5% | –
7 | COc1cc(/C=C/C(=O)c2ccc(NC(=O)CSc3nnc(-c4ccc5nc(-c6ccccc6)[nH]c5c4)o3)cc2)cc(OC)c1OC | 92.7% | 99.3% | 96.9% | 114% | 92.5% | 142% | 95.3% | 105% | 75.4% | 115% | 91 | 58.3% | 109% | 93.6% | -6.89% (active) | 97.7 | 105% | 82.5% | 87.6% | –
8 | CCNC(=O)Oc1ccc(/C(=C(/C)c2ccccc2)c2ccc(OCCN3CCCC3)cc2)cc1 | 74.6% | 96.6% | 93.2% | 89.9% | 76.2% | 61.9% | 83.3% | 74.9% | 36.7% | 75.5% | 89.5 | 11.3% | 30% | 66.7% | 54.6% | 80.3 | 60.5% | 49.7% | -3.88% (active) | 24.3%
9 | CCN1C(=O)N(CC)C2SC(N/N=C/c3ccccc3)=NC21 (stereo not drawn) | 31.1% | 43% | 51.7% | 38.3% | 6.05% (active) | 2.09% (active) | -34.3% (active) | 28.7% | 32.7% | -43.5% (active) | 22.5 | 14.7% | 58.2% | 26% | 41.5% | 47.6 | 12.8% | -11.2% (active) | 62.9% | 12.3%
10 | COc1ccc(-c2nc(SCCC(C)C)nc(N/N=C\c3ccc(O)cc3)c2C#N)cc1 | 36.3% | 97.3% | 82.7% | 61.9% | 10.9% | 67.7% | 87.7% | 60.2% | 34% | 106% | 59.7 | 42.2% | 79.3% | 54.2% | 78% | 55.7 | 91.6% | 35.1% | 111% | 76.6%
11 | Cc1ccc(/C=C/CC(=O)Nc2ccc(C(=O)Nc3ccc(F)cc3N)nc2)cn1 | 45.7% | 50.3% | 52.7% | 51.1% | 45.6% | -3.93% (active) | 2.35% (active) | 43.8% | 51.4% | 25% | 34.9 | 20.4% | 23.9% | 54.7% | 37.2% | 45.2 | 49.1% | 40.8% | 32.9% | 35.5%
12 | O=C(NNc1nc2cc(F)c(F)cc2n2cccc12)c1ccncn1 | 18.3% | 16.2% | 28.9% | 26.8% | 9.5% (active) | 62.7% | 2.02% (active) | 18% | 11.9% | 19.9% | 22.2 | 16.1% | 34.4% | 36.4% | 30.4% | 18.7 | 15.9% | 6.94% (active) | 15.7% | 12.9%
13 | O=C(NNc1nc2cc(F)cc(F)c2n2cccc12)c1ccncn1 | 17.6% | 7.28% (active) | 28.6% | 13.1% | 7.43% (active) | 67.4% | -12.4% (active) | 13.4% | 7.83% (active) | 11.5% | 18.7 | 8.02% (active) | 28.3% | 32.2% | 18.8% | 12.5 | 15.1% | 7.47% (active) | 5.21% (active) | 4.27% (active)
14 | N#Cc1c(NC(=O)c2ccc(F)c(Cl)c2)sc2c1CCC(=O)C2 | -7.87% (active) | 18.3% | 53.6% | 8.63% (active) | 4.07% (active) | -37.4% (active) | 3.24% (active) | 19.4% | 21.3% | -50.2% (active) | 25.8 | 9.06% (active) | -78.7% (active) | -55.7% (active) | -60.5% (active) | 16.3 | -12.2% (active) | -56.2% (active) | 2.11% (active) | -17.8% (active)
15 | C/C(=N/Nc1nc(N/N=C(/C)c2ccc([N+](=O)[O-])cc2)nc(N2CCOCC2)n1)c1ccc([N+](=O)[O-])cc1 | 57.9% | 41.9% | 86.7% | 86.2% | 78.1% | 64.1% | 61.7% | 73.9% | 66.9% | 94.8% | 81 | 79.7% | 69.4% | 43.5% | 69.2% | 96 | 66.5% | 15.5% | 99.2% | 74.5%
16 | COc1cc2cc(Oc3ccc(NC(=O)c4cccc(C(F)(F)F)c4)cc3)c(C)nc2cc1OCCN(C)C | 90.4% | 95.5% | 104% | 97.9% | 47.1% | 62% | 99.9% | 89.2% | 60.1% | 95.8% | 68.6 | 7.14% (active) | -73.7% (active) | 79% | 39.6% | 92 | -50.5% (active) | 63.3% | 93.2% | 80.8%
